PubChem BioAssay (NCI)
Compounds without any hit were thinned out: in the full panel of roughly 79,000, 15% have a hit. Rule as the data show it: active = growth inhibition above about 70%; inactive = the rest. Where a SMILES comes first, the peptide text is derived from it. [ ]: non-standard residue; d: D form. The star is where a group is joined. ξ: configuration not given here. Cbz = O=C(OCc1ccccc1)*; ξNva = CCCC(N)C(=O)O

Columns and labels:
[1] = NCI Yeast Anticancer Drug Screen. Data for the rad50 strain (AID 155);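 also: 0% = growth of vehicle-only cultures of the same strain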; details: S. cerevisiae rad50 strain growth inhibition; at 50.0 µM; active compounds read high
In short: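 Cells are treated with compound, grown, and their growth is then scored against vehicle-only cultures of the same repair-deficient yeast strain.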

[2] = NCI Yeast Anticancer Drug Screen. Data for the mec2-1 strain (AID 157); details: S. cerevisiae mec2-1 strain, at 50.0 µM, active compounds read high
In short: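 Vehicle-treated cultures served as reference for growth inhibition of compound-exposed mec2-1 yeast.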

[3] = NCI Yeast Anticancer Drug Screen. Data for the sgs1 mgt1 strain (AID 161);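 also: 0% = growth of cultures given vehicle only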; details: S. cerevisiae sgs1 mgt1 strain, at 50.0 µM, active compounds read high
In short: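 Genetically altered yeast, compound exposure, growth inhibition relative to vehicle.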

[4] = NCI Yeast Anticancer Drug Screen. Data for the cln2 rad14 strain (AID 165);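 also: 0% = growth equal to vehicle treated cultures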; details: S. cerevisiae cln2 rad14 strain, at 50.0 µM, active compounds read high
In short: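 Each compound was tested on cln2 rad14 yeast. Inhibition of growth was calculated against vehicle-exposed controls.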

[5] = NCI Yeast Anticancer Drug Screen. Data for the bub3 strain (AID 167); details: S. cerevisiae bub3 mutant strain, at 50.0 µM, active compounds read high
In short: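 Part of a panel of yeast mutants defective in DNA damage repair or cell cycle regulation. Each strain is grown with compound, and inhibition is calculated relative to solvent-treated cultures.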

[6] = NCI Yeast Anticancer Drug Screen. Data for the mlh1 rad18 strain (AID 175); details: S. cerevisiae mlh1 rad18 strain growth inhibition; at 50.0 µM; active compounds read high
In short: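 Vehicle-treated cultures served as the reference for growth inhibition in a yeast strain carrying DNA damage repair alterations exposed to each compound.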

Measured: growth inhibition

COC(=O)CCCC(NC(=O)c1ccc([N+](=O)[O-])cc1)C(=O)OC (stereo not given)
inactive: [1] 19.1% | [2] -9.45% | [3] 13.9% | [4] 5.45% | [5] 13.7% | [6] 14.9%

CCCC(NC(=O)OCc1ccccc1)C(=O)NCC(=O)NCC(=O)OC (stereo not drawn) (Cbz-[ξNva]-Gly-Gly-OMe)
inactive: [1] -30.8% | [2] 0.15% | [3] 12.2% | [4] 30.9% | [5] 0.5% | [6] 11.3%

Cc1ccc(S(=O)(=O)Oc2c(Cl)c(Cl)c(Cl)c(Cl)c2Cl)cc1
inactive: [1] -9.5% | [2] -10.1% | [3] 2.2% | [4] -15.3% | [5] 9.5% | [6] 5%

COc1cc2c(cc1O)C(C)C(c1ccccc1)O2 (stereo not given)
inactive: [1] 3.95% | [2] 4.8% | [3] 9.45% | [4] -21.1% | [5] 7.15% | [6] 13.2%

Clc1ccc(C(Cl)(Cl)C(Cl)(Cl)Cl)cc1
inactive: [1] 6.65% | [2] 40.4% | [3] -2.15% | [4] -61.2% | [5] 40% | [6] 44.1%

N#CCN1c2ccccc2CCC1Cl (stereo not given)
inactive: [1] -10.9% | [2] -17.6% | [3] -5.05% | [4] -7.45% | [5] 11.2% | [6] 12.4%

CCCP1(=O)C=C(C)C(=C(Cl)Cl)C(C)=C1 (stereo not given)
inactive: [1] 6.9% | [2] -19.2% | [3] -7.55% | [4] 13.6% | [5] -10.4% | [6] 6.4%

O/N=C/c1ncccc1C1OCCO1
inactive: [1] 9.45% | [2] -0.55% | [3] -2.35% | [4] 9.8% | [5] -6.7% | [6] 14.7%

Cc1cccc2c(SCCCCCCSc3c4ccccc4nc4c(C)cccc34)c3ccccc3nc12
inactive: [1] -2.25% | [2] -8.1% | [3] -26.7% | [4] -21.5% | [5] -2.7% | [6] 7.05%

O=C(CCCC(=O)Nc1ccccc1)Nc1ccccc1
inactive: [1] -9.35% | [2] -6.9% | [3] -1.55% | [4] -35.2% | [5] -14.1% | [6] -15.7%

N#CCc1nc2ccccc2[nH]1
inactive: [1] 7.95% | [2] -6.95% | [3] -9.35% | [4] 3.1% | [5] 6.25% | [6] 3.3%

CC(=O)Nc1[nH]ncc1C#N
inactive: [1] 3.05% | [2] -8% | [3] -0.2% | [4] -12.4% | [5] 13.3% | [6] 18%

O=C(O)c1cc(=O)[nH]c(=O)[nH]1.[Cu+2]
inactive: [1] -15.8% | [2] 8.7% | [3] -18.4% | [4] -35.3% | [5] -30.4% | [6] -16.2%

CCCC1([N+](=O)[O-])CCC(C)(O)C(C(C)=O)C1 (stereo not given)
inactive: [1] -4.3% | [2] -3.8% | [3] 0.9% | [4] -3.35% | [5] -4.8% | [6] 17.4%

CC(=O)C1=C(C)NC2C=CC=CN12 (stereo not given)
inactive: [1] 3.95% | [2] -6.9% | [3] 15.5% | [4] 17.9% | [5] 7.3% | [6] 12.9%

CC(C)=Cc1cc(CCC/C(C)=C/Cc2c(O)cc(C)c(C(=O)O)c2O)co1
inactive: [1] -9% | [2] -25.9% | [3] -1.75% | [4] -6.55% | [5] -18.9% | [6] -15.2%

CCCCn1[nH]c(=O)ccc1=O
inactive: [1] 16.9% | [2] 7.6% | [3] 1.9% | [4] 11.4% | [5] -8.45% | [6] -3.3%

O=C(O)/C(Cl)=C(\Cl)C(=O)NC1C2CC3CC(C2)CC1C3 (stereo not given)
inactive: [1] 14.4% | [2] 10.3% | [3] 13.8% | [4] 28.8% | [5] 3.6% | [6] 19.6%

CCn1c(=NC(=O)c2ccccc2O)sc2ccccc21
inactive: [1] 16.5% | [2] 4% | [3] 2.15% | [4] 17.9% | [5] -5.7% | [6] -3.05%

CC1=C(C(=O)Nc2ccccc2C)C(c2ccc(Cl)cc2)C(C(=O)Nc2ccccc2C)=C(C)N1
inactive: [1] -3.3% | [2] 2.6% | [3] -5.2% | [4] 14.4% | [5] -8% | [6] 0%
